In PubChem BioAssay (EPA / NIEHS):
Results filed as inconclusive are left out. Activity calls are given as the source filed them. The calls were made as follows: active = hit-call score of the fitted dose curve at least 0.9, where 1 is the maximum; inconclusive = response in the unintended direction; inactive = score below 0.9.

Each compound was assayed against Glucocorticoid receptor (Homo sapiens) (UniProt P04150) (assay: ATG_GR_TRANS: Attagene TRANS-FACTORIAL HepG2 Assay for human Glucocorticoid Receptor (GR) (AID 2282978;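 also: activators score as hits since higher reporter transcript over DMSO is fitted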)). Conditions: HepG2 Attagene TRANS GR reporter, mRNA transcription.
Glucocorticoid receptor (Homo sapiens), sequence (P04150 whole entry, looked up, the tested form may be a part): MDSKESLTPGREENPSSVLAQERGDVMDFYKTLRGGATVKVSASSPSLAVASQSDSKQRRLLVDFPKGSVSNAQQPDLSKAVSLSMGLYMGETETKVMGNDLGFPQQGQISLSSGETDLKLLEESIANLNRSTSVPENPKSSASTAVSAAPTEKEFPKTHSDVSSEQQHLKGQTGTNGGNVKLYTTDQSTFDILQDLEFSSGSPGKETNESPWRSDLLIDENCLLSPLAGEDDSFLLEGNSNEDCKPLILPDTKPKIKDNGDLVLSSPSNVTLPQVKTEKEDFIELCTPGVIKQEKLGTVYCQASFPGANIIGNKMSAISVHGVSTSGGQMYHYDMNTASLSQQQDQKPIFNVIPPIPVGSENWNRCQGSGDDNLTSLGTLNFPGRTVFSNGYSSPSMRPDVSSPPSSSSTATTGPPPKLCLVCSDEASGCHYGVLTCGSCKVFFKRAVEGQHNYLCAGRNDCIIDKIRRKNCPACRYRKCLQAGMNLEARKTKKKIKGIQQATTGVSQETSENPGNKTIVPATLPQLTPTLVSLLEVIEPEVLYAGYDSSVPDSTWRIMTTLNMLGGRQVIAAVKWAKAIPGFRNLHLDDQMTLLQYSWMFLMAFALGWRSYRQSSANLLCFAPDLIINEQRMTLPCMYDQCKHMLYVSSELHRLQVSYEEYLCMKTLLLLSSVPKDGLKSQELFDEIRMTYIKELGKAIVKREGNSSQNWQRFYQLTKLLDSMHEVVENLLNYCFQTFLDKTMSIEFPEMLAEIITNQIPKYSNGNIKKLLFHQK
How it was run: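 HepG2 cells transiently transfected with GAL4-UAS reporter units and exogenous GR-Gal4 chimera, dosed 24 h. Reporter mRNA by RT-PCR, FAM labeling, HpaI digest and capillary electrophoresis; gain-of-signal fit versus DMSO.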

SMILES | outcome
CCc1nn(C)c(C(=O)NCc2ccc(C(C)(C)C)cc2)c1Cl | inactive
CCOC(=O)CC(SP(=S)(OC)OC)C(=O)OCC (configuration not stated) | inactive
C=CCC1=C(C)[C@@H](OC(=O)[C@@H]2[C@@H](C=C(C)C)C2(C)C)CC1=O | inactive
CCCCC(CC)COC(=O)c1ccccc1C(=O)OCC(CC)CCCC (configuration not stated) | inactive
CCNc1nc(Cl)nc(NCC)n1 | inactive
O=C(Nc1ccccc1)Nc1ccnc(Cl)c1 | inactive
CCCCNC(=O)n1c(NC(=O)OC)nc2ccccc21 | inactive
CCOC(=O)C(Cl)Cc1cc(-n2nc(C)n(C(F)F)c2=O)c(F)cc1Cl (configuration not stated) | inactive
O=C(O)c1nc(Cl)ccc1Cl | inactive
CNC(=S)S | inactive
Cc1c(F)c(F)c(COC(=O)C2C(/C=C(\Cl)C(F)(F)F)C2(C)C)c(F)c1F (configuration not stated) | inactive
Cc1ccc(-c2c(Cl)nc(C#N)n2S(=O)(=O)N(C)C)cc1 | inactive
CC(Oc1ccc(Cl)cc1Cl)C(=O)O (configuration not stated) | inactive
Fc1ccc(Oc2ccnc3cc(Cl)cc(Cl)c23)cc1 | inactive

What follows are compounds tested against Bile acid receptor (Homo sapiens) (UniProt Q96RI1) (assay: ATG_FXR_TRANS: Attagene TRANS-FACTORIAL HepG2 Assay for Farnesoid X Receptor (FXR) (AID 2282979;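 also: hits raise reporter mRNA above DMSO so AC50 marks FXR activation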)). Conditions: HepG2 Attagene TRANS FXR-GAL4 reporter transcription.
Bile acid receptor (Homo sapiens), sequence (Q96RI1 whole entry, looked up, the tested form may be a part): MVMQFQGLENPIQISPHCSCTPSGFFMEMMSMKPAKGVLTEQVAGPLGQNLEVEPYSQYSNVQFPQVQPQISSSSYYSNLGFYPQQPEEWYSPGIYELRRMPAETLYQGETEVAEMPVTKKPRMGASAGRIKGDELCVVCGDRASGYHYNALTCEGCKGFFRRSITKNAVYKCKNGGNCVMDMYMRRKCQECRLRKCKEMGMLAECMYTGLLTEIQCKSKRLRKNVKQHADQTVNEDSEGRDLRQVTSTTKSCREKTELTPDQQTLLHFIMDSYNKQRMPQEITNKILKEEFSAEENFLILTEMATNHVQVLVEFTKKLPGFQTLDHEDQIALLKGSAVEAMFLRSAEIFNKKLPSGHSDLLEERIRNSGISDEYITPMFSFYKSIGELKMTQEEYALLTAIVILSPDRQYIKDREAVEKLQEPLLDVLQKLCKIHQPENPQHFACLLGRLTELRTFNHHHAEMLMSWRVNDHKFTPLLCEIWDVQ
How it was run: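 Reporter transcripts from transfected HepG2 cells were measured 24 h after dosing, using RT-PCR with capillary electrophoresis of 6-FAM-labelled fragments. The read-out reflects activity of exogenous FXR-Gal4 chimera on GAL4-UAS units, with induction relative to DMSO.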

SMILES | outcome
CC(C)C1(C)N=C(c2nc3ccccc3cc2C(=O)O)NC1=O (configuration not stated) | inactive
CCCCC(CC)COC(=O)c1ccccc1C(=O)OCC(CC)CCCC (configuration not stated) | inactive
C#CCOS(=O)OC1CCCCC1Oc1ccc(C(C)(C)C)cc1 (configuration not stated) | inactive
CC1=C(C(=O)Nc2ccccc2)SCCO1 | inactive

These compounds were tested against Oxysterols receptor LXR-alpha (Homo sapiens) (UniProt Q13133) (assay: ATG_LXRa_TRANS: Attagene TRANS-FACTORIAL HepG2 Assay for human Liver X Receptor alpha (LXRa) (AID 2282980)). Conditions: HepG2 Attagene TRANS reporter, LXRa transactivation.
Oxysterols receptor LXR-alpha (Homo sapiens), sequence (Q13133 whole entry, looked up, the tested form may be a part): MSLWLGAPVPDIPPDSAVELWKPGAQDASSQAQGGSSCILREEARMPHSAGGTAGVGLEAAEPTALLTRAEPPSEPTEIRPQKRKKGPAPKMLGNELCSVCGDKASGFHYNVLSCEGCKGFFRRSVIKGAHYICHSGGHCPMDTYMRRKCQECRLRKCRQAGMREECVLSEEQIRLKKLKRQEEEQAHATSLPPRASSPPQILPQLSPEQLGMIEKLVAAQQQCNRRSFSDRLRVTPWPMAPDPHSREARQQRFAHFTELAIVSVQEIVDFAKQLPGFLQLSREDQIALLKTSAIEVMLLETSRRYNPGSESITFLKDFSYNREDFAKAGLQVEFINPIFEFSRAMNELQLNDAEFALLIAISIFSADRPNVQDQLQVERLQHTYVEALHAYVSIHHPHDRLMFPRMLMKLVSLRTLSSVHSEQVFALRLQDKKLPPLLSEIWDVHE
How it was run: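 Chemical-induced reporter mRNA measured by RT-PCR with fluorescent labelling and capillary electrophoresis after 24 h dosing of transiently transfected HepG2 cells expressing exogenous NR-Gal4 chimeras; increases scored against DMSO baseline.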

SMILES | AC50 | outcome
CCc1nn(C)c(C(=O)NCc2ccc(C(C)(C)C)cc2)c1Cl | 258 nM (active) | 
CCOC(=O)CC(SP(=S)(OC)OC)C(=O)OCC (configuration not stated) |  | inactive
CC(C)C1(C)N=C(c2nc3ccccc3cc2C(=O)O)NC1=O (configuration not stated) |  | inactive
COP(N)(=O)SC (configuration not stated) |  | inactive
CS/C(C)=N/OC(=O)N(C)SN(C)C(=O)O/N=C(\C)SC |  | inactive
CCNc1nc(Cl)nc(NCC)n1 |  | inactive
O=C(Nc1ccccc1)Nc1ccnc(Cl)c1 |  | inactive
CCCCNC(=O)n1c(NC(=O)OC)nc2ccccc21 |  | inactive
CCOC(=O)C(Cl)Cc1cc(-n2nc(C)n(C(F)F)c2=O)c(F)cc1Cl (configuration not stated) |  | inactive
O=C(O)c1nc(Cl)ccc1Cl |  | inactive
CN(C)C(=S)SSC(=S)N(C)C |  | inactive
C#CCOS(=O)OC1CCCCC1Oc1ccc(C(C)(C)C)cc1 (configuration not stated) |  | inactive
CNC(=S)S |  | inactive
N#Cc1cc(Br)c(O)c(Br)c1 |  | inactive
CCON=C(CC)C1=C(O)CC(c2c(C)cc(C)cc2C)CC1=O (configuration not stated) |  | inactive
Cc1c(F)c(F)c(COC(=O)C2C(/C=C(\Cl)C(F)(F)F)C2(C)C)c(F)c1F (configuration not stated) |  | inactive
Cc1ccc(-c2c(Cl)nc(C#N)n2S(=O)(=O)N(C)C)cc1 |  | inactive
Fc1ccc(Oc2ccnc3cc(Cl)cc(Cl)c23)cc1 |  | inactive

These compounds were tested against Oxysterols receptor LXR-beta (Homo sapiens) (UniProt P55055) (assay: ATG_LXRb_TRANS: Attagene TRANS-FACTORIAL HepG2 Assay for human Liver X Receptor beta (LXRb) (AID 2282981)). Conditions: HepG2 Attagene TRANS GAL4-LXRb reporter, mRNA.
Oxysterols receptor LXR-beta (Homo sapiens), sequence (P55055 whole entry, looked up, the tested form may be a part): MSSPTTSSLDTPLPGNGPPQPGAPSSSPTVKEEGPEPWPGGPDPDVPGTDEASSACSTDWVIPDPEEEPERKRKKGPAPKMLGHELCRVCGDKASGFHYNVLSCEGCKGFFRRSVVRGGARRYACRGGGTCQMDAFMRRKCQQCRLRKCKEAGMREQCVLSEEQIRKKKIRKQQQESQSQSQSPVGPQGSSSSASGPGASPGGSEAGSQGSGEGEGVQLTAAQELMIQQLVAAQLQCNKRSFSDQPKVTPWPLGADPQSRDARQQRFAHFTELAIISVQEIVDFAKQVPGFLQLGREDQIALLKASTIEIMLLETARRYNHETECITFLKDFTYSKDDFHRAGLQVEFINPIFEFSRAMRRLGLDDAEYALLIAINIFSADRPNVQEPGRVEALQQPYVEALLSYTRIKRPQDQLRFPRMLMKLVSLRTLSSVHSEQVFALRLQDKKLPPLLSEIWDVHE
How it was run: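 Measures induction of a Gal4-driven reporter transcript in HepG2 cells expressing an exogenous LXRb-Gal4 fusion. Cells are exposed to compound for 24 h before RNA isolation and RT-PCR with capillary electrophoresis detection.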

SMILES | AC50 | outcome
CCc1nn(C)c(C(=O)NCc2ccc(C(C)(C)C)cc2)c1Cl | 343 nM (active) | 
CCOC(=O)CC(SP(=S)(OC)OC)C(=O)OCC (configuration not stated) |  | inactive
C=CCC1=C(C)[C@@H](OC(=O)[C@@H]2[C@@H](C=C(C)C)C2(C)C)CC1=O |  | inactive
CC(C)C1(C)N=C(c2nc3ccccc3cc2C(=O)O)NC1=O (configuration not stated) |  | inactive
Oc1ccccc1-c1ccccc1 |  | inactive
CS/C(C)=N/OC(=O)N(C)SN(C)C(=O)O/N=C(\C)SC |  | inactive
CCCCC(CC)COC(=O)c1ccccc1C(=O)OCC(CC)CCCC (configuration not stated) |  | inactive
CCNc1nc(Cl)nc(NCC)n1 |  | inactive
O=C(Nc1ccccc1)Nc1ccnc(Cl)c1 |  | inactive
CCCCNC(=O)n1c(NC(=O)OC)nc2ccccc21 |  | inactive
CCOC(=O)C(Cl)Cc1cc(-n2nc(C)n(C(F)F)c2=O)c(F)cc1Cl (configuration not stated) |  | inactive
O=C(O)c1nc(Cl)ccc1Cl |  | inactive
COc1nc(C)nc(NC(=O)NS(=O)(=O)c2ccccc2Cl)n1 |  | inactive
CN(C)C(=S)SSC(=S)N(C)C |  | inactive
C#CCOS(=O)OC1CCCCC1Oc1ccc(C(C)(C)C)cc1 (configuration not stated) |  | inactive
CNC(=S)S |  | inactive
N#Cc1cc(Br)c(O)c(Br)c1 |  | inactive
CCON=C(CC)C1=C(O)CC(c2c(C)cc(C)cc2C)CC1=O (configuration not stated) |  | inactive
Cc1c(F)c(F)c(COC(=O)C2C(/C=C(\Cl)C(F)(F)F)C2(C)C)c(F)c1F (configuration not stated) |  | inactive
CC1=C(C(=O)Nc2ccccc2)SCCO1 |  | inactive
COP(=S)(OC)Oc1nc(Cl)c(Cl)cc1Cl |  | inactive
Cc1ccc(-c2c(Cl)nc(C#N)n2S(=O)(=O)N(C)C)cc1 |  | inactive
CC(Oc1ccc(Cl)cc1Cl)C(=O)O (configuration not stated) |  | inactive
Fc1ccc(Oc2ccnc3cc(Cl)cc(Cl)c23)cc1 |  | inactive

The compounds below were run against Hepatocyte nuclear factor 4-alpha (Homo sapiens) (UniProt P41235) (assay: ATG_HNF4a_TRANS: Attagene TRANS-FACTORIAL HepG2 Assay for human Hepatocyte Nuclear Factor 4 alpha (HNF4a) (AID 2282982)). Conditions: HepG2 HNF4a transactivation reporter, mRNA readout.
Hepatocyte nuclear factor 4-alpha (Homo sapiens), sequence (P41235 whole entry, looked up, the tested form may be a part): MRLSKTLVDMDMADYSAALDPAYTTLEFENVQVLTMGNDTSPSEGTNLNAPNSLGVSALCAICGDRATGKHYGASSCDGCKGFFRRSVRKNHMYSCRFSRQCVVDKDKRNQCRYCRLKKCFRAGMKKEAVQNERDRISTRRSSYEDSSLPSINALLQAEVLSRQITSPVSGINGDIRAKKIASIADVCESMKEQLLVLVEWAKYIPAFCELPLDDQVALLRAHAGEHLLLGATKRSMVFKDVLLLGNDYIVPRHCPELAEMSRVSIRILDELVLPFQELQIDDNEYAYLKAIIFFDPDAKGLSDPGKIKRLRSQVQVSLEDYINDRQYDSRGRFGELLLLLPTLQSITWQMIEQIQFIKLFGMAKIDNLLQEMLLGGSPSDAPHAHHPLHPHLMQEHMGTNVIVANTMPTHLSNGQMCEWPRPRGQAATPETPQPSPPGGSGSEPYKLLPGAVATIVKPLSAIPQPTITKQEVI
How it was run: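 In this trans-factorial format, a chimeric HNF4a-GAL4 fusion drives a GAL4-UAS reporter in transfected HepG2 liver cells. After 24 h treatment, reporter mRNA induction is measured by RT-PCR with capillary electrophoresis, relative to DMSO.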

SMILES | outcome
CCc1nn(C)c(C(=O)NCc2ccc(C(C)(C)C)cc2)c1Cl | inactive
CCOC(=O)CC(SP(=S)(OC)OC)C(=O)OCC (configuration not stated) | inactive
C=CCC1=C(C)[C@@H](OC(=O)[C@@H]2[C@@H](C=C(C)C)C2(C)C)CC1=O | inactive
CC(C)C1(C)N=C(c2nc3ccccc3cc2C(=O)O)NC1=O (configuration not stated) | inactive
COP(N)(=O)SC (configuration not stated) | inactive
Oc1ccccc1-c1ccccc1 | inactive
CCCCC(CC)COC(=O)c1ccccc1C(=O)OCC(CC)CCCC (configuration not stated) | inactive
O=C(Nc1ccccc1)Nc1ccnc(Cl)c1 | inactive
CCCCNC(=O)n1c(NC(=O)OC)nc2ccccc21 | inactive
COc1nc(C)nc(NC(=O)NS(=O)(=O)c2ccccc2Cl)n1 | inactive
C#CCOS(=O)OC1CCCCC1Oc1ccc(C(C)(C)C)cc1 (configuration not stated) | inactive
CNC(=S)S | inactive
N#Cc1cc(Br)c(O)c(Br)c1 | inactive
O=C(O)COc1nc(Cl)c(Cl)cc1Cl | inactive
Cc1c(F)c(F)c(COC(=O)C2C(/C=C(\Cl)C(F)(F)F)C2(C)C)c(F)c1F (configuration not stated) | inactive
CC(Oc1ccc(Cl)cc1Cl)C(=O)O (configuration not stated) | inactive
Fc1ccc(Oc2ccnc3cc(Cl)cc(Cl)c23)cc1 | inactive
